Inconclusive results are not listed. The source made the active and inactive calls. How the source made its calls, unless noted: active means hit-call score of the fitted dose curve at least 0.9, where 1 is the maximum; inconclusive means response in the unintended direction; inactive means score below 0.9.

By AC50 is commonly meant the concentration giving half of the maximal activity seen.

Test [1] can be described thus: ATG_TAL_CIS: Attagene CIS-FACTORIAL HepG2 Assay for human TAL Basal Promoter (AID 2282966; active means hit-call score of the fitted dose curve at least 0.9, where 1 is the maximum; inactive means score below 0.9;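 further: background control endpoint measuring basal TAL promoter reporter mRNA not a specific factor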). The conditions noted are these: HepG2 Attagene cis-factorial TAL promoter reporter; actives raise or lower the signal. A digest of the protocol:
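HepG2, transient MRTU transfection, 24 h compound exposure; RNA → oligo(dT) RT → PCR → 6-FAM primer extension → HpaI digest → CE fluorescence. Bidirectional curve fit vs DMSO. Background-control readout.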

The nature of test [2]: ATG_TGFb_CIS: Attagene CIS-FACTORIAL HepG2 Assay for human Transforming Growth Factor (TGF) (AID 2282967; active means hit-call score of the fitted dose curve at least 0.9, where 1 is the maximum; inactive means score below 0.9). The conditions noted are these: HepG2 Attagene CIS TGFb reporter, mRNA transcription; actives raise or lower the signal. A digest of the protocol: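 Endogenous TGFB1-linked transcription factor activity read as reporter mRNA via RT-PCR and capillary electrophoresis, 24 h after dosing transiently transfected HepG2 cells. Gain or loss of signal fitted relative to DMSO.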

The nature of test [3]: ATG_VDRE_CIS: Attagene CIS-FACTORIAL HepG2 Assay for human Vitamin D Receptor Element (VDRE) (AID 2282968; active means hit-call score of the fitted dose curve at least 0.9, where 1 is the maximum; inactive means score below 0.9). The conditions noted are these: HepG2 VDRE cis-reporter transcription, actives raise or lower the signal. A digest of the protocol:
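Readout is VDRE-driven reporter mRNA reflecting endogenous factor activity in human HepG2 cells, sampled 24 h post-dose. Quantification used labelled RT-PCR products separated by capillary electrophoresis; bidirectional analysis relative to DMSO.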

Test [4] deals with Nuclear receptor subfamily 1 group I member 3 (Homo sapiens) (UniProt Q14994). As to the kind of experiment: ATG_CAR_TRANS: Attagene TRANS-FACTORIAL HepG2 Assay for human Constitutive Androstane Receptor (CAR) (AID 2282969).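 Further: activators raise reporter mRNA above DMSO so AC50 marks induction.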 The conditions noted are these: HepG2 Attagene TRANS-FACTORIAL CAR reporter. The procedure, abridged: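 Signal is reporter mRNA induction relative to DMSO, measured 24 h after dosing by RT-PCR with fluorescent primer extension and capillary electrophoresis. Human HepG2 liver cells carried transiently transfected chimeric NR-Gal4/GAL4-UAS reporter constructs.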

The target in test [5] is X-box-binding protein 1 (Homo sapiens) (UniProt P17861). As to the kind of experiment: ATG_Xbp1_CIS: Attagene CIS-FACTORIAL HepG2 Assay for human X-box Binding Protein 1 (XBP1) (AID 2282972; active means hit-call score of the fitted dose curve at least 0.9, where 1 is the maximum; inactive means score below 0.9). To be noted: HepG2 XBP1 cis-element reporter, Attagene multiplex; actives raise or lower the signal. A digest of the protocol: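 Reporter transcripts were quantified by RT-PCR with fluorescent primer extension and capillary electrophoresis after 24 h chemical exposure. Cells: transiently transfected HepG2 carrying cis-regulated reporter constructs; data fitted bidirectionally relative to DMSO.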
Chain of X-box-binding protein 1 (Homo sapiens) (P17861 whole entry, looked up): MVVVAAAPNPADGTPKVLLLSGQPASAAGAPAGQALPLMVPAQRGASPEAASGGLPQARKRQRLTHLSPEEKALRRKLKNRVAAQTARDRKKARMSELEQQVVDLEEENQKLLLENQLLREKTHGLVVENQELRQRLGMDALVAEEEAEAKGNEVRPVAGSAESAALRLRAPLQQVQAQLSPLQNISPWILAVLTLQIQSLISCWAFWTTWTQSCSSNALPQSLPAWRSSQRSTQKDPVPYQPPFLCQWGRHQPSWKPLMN

Test [6] in a line: ATG_GAL4_TRANS: Attagene TRANS-FACTORIAL HepG2 Assay for GAL4 (Internal Marker) (AID 2282976). The conditions noted are these: HepG2 Attagene TRANS GAL4 internal marker reporter. A digest of the protocol: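 RT-PCR/capillary electrophoresis readout of reporter mRNA. HepG2, transient MRTU transfection (GAL4-UAS reporters), 24 h compound exposure. Background-control endpoint, positive direction vs DMSO baseline.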

A short description of test [7]: ATG_M_06_TRANS: Attagene TRANS-FACTORIAL HepG2 Assay for M06 Transcription Factor (Internal Marker) (AID 2282983). To be noted: HepG2 Attagene TRANS M06 internal marker reporter. The procedure, abridged: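 Read-out: fluorescent reporter cDNA fragments resolved by capillary electrophoresis after RT-PCR and HpaI cut. Source cells were HepG2 carrying transfected multi-reporter GAL4 constructs, dosed 24 h. Increase over DMSO control analysed.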

Test [8] in a line: ATG_M_32_TRANS: Attagene TRANS-FACTORIAL HepG2 Assay for M32 Transcription Factor (Internal Marker) (AID 2282984).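 Further: transcript level of a background control reporter unit measured by RT-PCR and capillary electrophoresis.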 The conditions noted are these: HepG2 Attagene TRANS M32 internal marker reporter. The procedure, abridged: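 Internal background reporter in transfected HepG2: after 24 h chemical exposure, RNA reverse-transcribed, reporter cDNA amplified, fluorescently labelled and HpaI-cut, then sized by capillary electrophoresis. Gain of signal fitted against DMSO control.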

Test [9] addresses Nuclear receptor subfamily 4 group A member 2 (Homo sapiens) (UniProt P43354). As to the kind of experiment: ATG_NURR1_TRANS: Attagene TRANS-FACTORIAL HepG2 Assay for human Nuclear Receptor Related Protein 1 (NURR1) (AID 2282985). To be noted: HepG2 Attagene TRANS reporter, mRNA readout. The procedure, abridged:
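Reporter transcript induction, measured by RT-PCR with fluorescent labelling, HpaI digestion and capillary electrophoresis, after 24 hr dosing of human HepG2 cells transiently expressing an exogenous NR-Gal4 fusion with GAL4-UAS-driven reporters; DMSO as baseline.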

The target in test [10] is Transcriptional activator Myb (Homo sapiens) (UniProt P10242). As to the kind of experiment: ATG_Myb_CIS: Attagene CIS-FACTORIAL HepG2 Assay for human Myeloblastosis (Myb) Proto-Oncogene Transcription Factor (AID 2282986; active means hit-call score of the fitted dose curve at least 0.9, where 1 is the maximum; inactive means score below 0.9). To be noted: HepG2 Attagene CIS-FACTORIAL Myb reporter transcription; actives raise or lower the signal. The procedure, abridged:
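Transiently transfected HepG2 cells carrying a multiplexed cis-promoter reporter set report endogenous Myb activity after 24 h compound exposure. Reporter mRNA is read by RT-PCR with capillary electrophoresis of fluorescent products, fitted bidirectionally against DMSO.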

Test [11] addresses Nuclear respiratory factor 1 (Homo sapiens) (UniProt Q16656). As to the kind of experiment: ATG_NRF1_CIS: Attagene CIS-FACTORIAL HepG2 Assay for human Nuclear Respiratory Factor 1 (NRF1) Orphan Gene (AID 2282987; active means hit-call score of the fitted dose curve at least 0.9, where 1 is the maximum; inactive means score below 0.9). To be noted: HepG2 NRF1 cis-element reporter, Attagene multiplex; actives raise or lower the signal. A digest of the protocol:
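HepG2 cells transiently transfected with multiple cis-regulated reporter units, exposed 24 h. Reporter mRNAs measured by RT-PCR, fluorescent labelling, HpaI digestion and capillary electrophoresis; bidirectional fitting against DMSO.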

Test [12] can be described thus: ATG_NFI_CIS: Attagene CIS-FACTORIAL HepG2 Assay for human Nuclear Factor I (NFI) (AID 2282989; active means hit-call score of the fitted dose curve at least 0.9, where 1 is the maximum; inactive means score below 0.9). To be noted: HepG2 cis-regulatory reporter, NFI response element transcription; actives raise or lower the signal. A digest of the protocol:
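Reporter transcripts were measured by RT-PCR with fluorescent primer extension and capillary electrophoresis 24 h post-treatment. HepG2 cells carried transiently transfected cis-regulated reporter constructs reporting endogenous factor activity; gain or loss fitted against DMSO baseline.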

Test [13] has as its target Steroid hormone receptor ERR1 (Homo sapiens) (UniProt P11474). As to the kind of experiment: ATG_ERRa_TRANS: Attagene TRANS-FACTORIAL HepG2 Assay for human Estrogen-Related Receptor alpha (ERRa) (AID 2282971). The conditions noted are these: HepG2 Attagene TRANS reporter, ERRa transactivation. A digest of the protocol:
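Transfected HepG2, 24 h dosing, ERRa-Gal4 chimera driving GAL4-UAS reporter. Readout: reporter mRNA via RT-PCR plus capillary electrophoresis (fluorescence). Positive direction vs DMSO control.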

Test [14] is described as follows: ATG_M_19_TRANS: Attagene TRANS-FACTORIAL HepG2 Assay for M19 Transcription Factor (Internal Marker) (AID 2282974). To be noted: HepG2 Attagene TRANS-FACTORIAL M19 internal marker reporter. The procedure, abridged:
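HepG2 transiently transfected with GAL4-UAS multiplex reporter constructs, exposed 24 h; reporter RNA quantified by RT-PCR, 6-FAM labeling, HpaI digestion and capillary electrophoresis; internal background marker fitted upward versus DMSO.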

The target of test [15] is Estrogen-related receptor gamma (Homo sapiens) (UniProt P62508). As to the kind of experiment: ATG_ERRg_TRANS: Attagene TRANS-FACTORIAL HepG2 Assay for human Estrogen-Related Receptor gamma (ERRg) (AID 2282977).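 Further: hits increase reporter signal over DMSO so potencies reflect activators.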 The conditions noted are these: HepG2 Attagene TRANS reporter, ERRg transactivation. A digest of the protocol:
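Exogenous NR-Gal4 chimera activity measured as reporter transcript induction after 24 h in transiently transfected HepG2 cells. RNA reverse-transcribed, PCR-amplified, 6-FAM-labelled and resolved by capillary electrophoresis; increase over DMSO baseline.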

The target of test [16] is Glucocorticoid receptor (Homo sapiens) (UniProt P04150). As to the kind of experiment: ATG_GR_TRANS: Attagene TRANS-FACTORIAL HepG2 Assay for human Glucocorticoid Receptor (GR) (AID 2282978).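 Further: activators score as hits since higher reporter transcript over DMSO is fitted.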 The conditions noted are these: HepG2 Attagene TRANS GR reporter, mRNA transcription. The procedure, abridged: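 HepG2 cells transiently transfected with GAL4-UAS reporter units and exogenous GR-Gal4 chimera, dosed 24 h. Reporter mRNA by RT-PCR, FAM labeling, HpaI digest and capillary electrophoresis; gain-of-signal fit versus DMSO.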
Chain of Glucocorticoid receptor (Homo sapiens) (P04150 whole entry, looked up, the tested form may be a part): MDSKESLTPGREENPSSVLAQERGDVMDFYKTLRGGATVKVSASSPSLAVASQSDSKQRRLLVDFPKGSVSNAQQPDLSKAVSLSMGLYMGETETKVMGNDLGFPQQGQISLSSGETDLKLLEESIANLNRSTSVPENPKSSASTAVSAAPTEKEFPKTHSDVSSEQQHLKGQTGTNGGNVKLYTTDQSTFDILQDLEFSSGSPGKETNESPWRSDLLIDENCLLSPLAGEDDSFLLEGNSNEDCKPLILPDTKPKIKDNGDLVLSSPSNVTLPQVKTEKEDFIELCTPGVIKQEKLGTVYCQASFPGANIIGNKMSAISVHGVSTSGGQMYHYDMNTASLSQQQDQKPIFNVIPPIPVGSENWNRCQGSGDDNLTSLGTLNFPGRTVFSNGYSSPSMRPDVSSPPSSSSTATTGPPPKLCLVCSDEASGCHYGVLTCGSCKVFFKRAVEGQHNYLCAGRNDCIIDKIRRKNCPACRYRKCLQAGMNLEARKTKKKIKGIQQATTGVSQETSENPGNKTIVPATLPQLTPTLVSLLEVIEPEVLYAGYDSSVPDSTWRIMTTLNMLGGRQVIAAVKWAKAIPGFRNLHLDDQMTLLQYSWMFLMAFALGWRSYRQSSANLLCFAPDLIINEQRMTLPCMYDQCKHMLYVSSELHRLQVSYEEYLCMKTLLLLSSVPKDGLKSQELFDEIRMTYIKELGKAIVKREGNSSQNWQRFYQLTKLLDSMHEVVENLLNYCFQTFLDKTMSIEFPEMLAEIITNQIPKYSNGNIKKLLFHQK

The target of test [17] is Bile acid receptor (Homo sapiens) (UniProt Q96RI1). As to the kind of experiment: ATG_FXR_TRANS: Attagene TRANS-FACTORIAL HepG2 Assay for Farnesoid X Receptor (FXR) (AID 2282979).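 Further: hits raise reporter mRNA above DMSO so AC50 marks FXR activation.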 The conditions noted are these: HepG2 Attagene TRANS FXR-GAL4 reporter transcription. A digest of the protocol:
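Read-out: fluorescent reporter transcripts quantified by capillary electrophoresis after RT-PCR of total RNA. Source cells were HepG2 transiently carrying chimeric NR-GAL4 plus GAL4-UAS reporter units, dosed 24 h. Activity fitted upward relative to DMSO baseline.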

For test [18], the target named is Oxysterols receptor LXR-alpha (Homo sapiens) (UniProt Q13133). As to the kind of experiment: ATG_LXRa_TRANS: Attagene TRANS-FACTORIAL HepG2 Assay for human Liver X Receptor alpha (LXRa) (AID 2282980). To be noted: HepG2 Attagene TRANS reporter, LXRa transactivation. The procedure, abridged:
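Read-out: reporter transcript levels by RT-PCR plus capillary electrophoresis, fluorescence intensity. Transiently transfected HepG2, exogenous NR-GAL4 chimera, GAL4-UAS reporters; 24 h compound exposure. Activity = increase over DMSO negative control.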

The target in test [19] is Hepatocyte nuclear factor 4-alpha (Homo sapiens) (UniProt P41235). As to the kind of experiment: ATG_HNF4a_TRANS: Attagene TRANS-FACTORIAL HepG2 Assay for human Hepatocyte Nuclear Factor 4 alpha (HNF4a) (AID 2282982). To be noted: HepG2 HNF4a transactivation reporter, mRNA readout. A digest of the protocol: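 Activity of an exogenous HNF4a–Gal4 fusion scored as induced GAL4-UAS reporter transcripts after 24 h chemical exposure of transfected human HepG2 cells. Read-out via RT-PCR with 6-FAM labelling and capillary electrophoresis; rise over DMSO baseline.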
Chain of Hepatocyte nuclear factor 4-alpha (Homo sapiens) (P41235 whole entry, looked up, the tested form may be a part): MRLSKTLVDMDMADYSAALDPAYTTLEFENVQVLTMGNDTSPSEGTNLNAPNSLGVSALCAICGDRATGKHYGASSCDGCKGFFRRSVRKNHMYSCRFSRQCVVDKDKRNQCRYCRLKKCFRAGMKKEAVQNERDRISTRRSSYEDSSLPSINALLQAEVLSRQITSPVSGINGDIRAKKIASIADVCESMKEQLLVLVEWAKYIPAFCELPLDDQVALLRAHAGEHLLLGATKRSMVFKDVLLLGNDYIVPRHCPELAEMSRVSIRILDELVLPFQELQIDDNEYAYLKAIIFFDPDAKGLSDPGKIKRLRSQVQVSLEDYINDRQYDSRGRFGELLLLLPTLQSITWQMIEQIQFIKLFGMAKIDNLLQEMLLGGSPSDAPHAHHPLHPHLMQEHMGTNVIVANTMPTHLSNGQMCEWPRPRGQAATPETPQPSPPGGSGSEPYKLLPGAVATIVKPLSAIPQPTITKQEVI

Test [20] concerns the target Oxysterols receptor LXR-beta (Homo sapiens) (UniProt P55055). As to the kind of experiment: ATG_LXRb_TRANS: Attagene TRANS-FACTORIAL HepG2 Assay for human Liver X Receptor beta (LXRb) (AID 2282981). The conditions noted are these: HepG2 Attagene TRANS GAL4-LXRb reporter, mRNA. A digest of the protocol:
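After 24 h chemical treatment of transfected HepG2 cells carrying exogenous NR-Gal4 chimeras, reporter mRNA was quantified by fluorescent RT-PCR and capillary electrophoresis; activity taken as increase over DMSO controls.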

Chain of Nuclear respiratory factor 1 (Homo sapiens) (Q16656 whole entry, looked up): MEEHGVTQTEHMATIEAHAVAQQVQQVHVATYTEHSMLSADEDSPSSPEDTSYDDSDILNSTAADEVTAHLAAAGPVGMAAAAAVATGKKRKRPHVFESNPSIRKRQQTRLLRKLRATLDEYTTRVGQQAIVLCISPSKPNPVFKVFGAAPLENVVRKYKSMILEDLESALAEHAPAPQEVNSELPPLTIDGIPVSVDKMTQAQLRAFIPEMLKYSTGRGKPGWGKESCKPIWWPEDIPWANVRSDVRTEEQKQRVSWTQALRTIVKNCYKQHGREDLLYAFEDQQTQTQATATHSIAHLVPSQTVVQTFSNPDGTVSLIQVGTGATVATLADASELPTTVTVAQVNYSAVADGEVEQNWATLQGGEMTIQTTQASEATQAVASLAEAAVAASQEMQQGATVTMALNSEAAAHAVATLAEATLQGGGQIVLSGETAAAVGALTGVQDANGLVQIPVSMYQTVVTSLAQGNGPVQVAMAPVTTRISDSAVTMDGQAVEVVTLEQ
Chain of Bile acid receptor (Homo sapiens) (Q96RI1 whole entry, looked up, the tested form may be a part): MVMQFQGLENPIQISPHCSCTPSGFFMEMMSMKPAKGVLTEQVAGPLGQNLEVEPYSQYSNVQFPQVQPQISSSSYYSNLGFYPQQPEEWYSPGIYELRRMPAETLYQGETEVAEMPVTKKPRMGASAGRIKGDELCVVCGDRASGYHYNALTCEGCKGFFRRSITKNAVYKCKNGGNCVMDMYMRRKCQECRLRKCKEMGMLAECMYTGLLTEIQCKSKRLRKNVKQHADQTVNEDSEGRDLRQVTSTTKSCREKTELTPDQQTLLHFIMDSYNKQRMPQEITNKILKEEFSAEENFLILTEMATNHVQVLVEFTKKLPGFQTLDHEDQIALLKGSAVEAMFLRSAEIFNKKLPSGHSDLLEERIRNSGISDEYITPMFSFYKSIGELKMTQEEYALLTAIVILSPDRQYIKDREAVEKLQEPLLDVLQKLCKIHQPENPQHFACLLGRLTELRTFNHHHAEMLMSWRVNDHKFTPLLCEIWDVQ
Chain of Transcriptional activator Myb (Homo sapiens) (P10242 whole entry, looked up): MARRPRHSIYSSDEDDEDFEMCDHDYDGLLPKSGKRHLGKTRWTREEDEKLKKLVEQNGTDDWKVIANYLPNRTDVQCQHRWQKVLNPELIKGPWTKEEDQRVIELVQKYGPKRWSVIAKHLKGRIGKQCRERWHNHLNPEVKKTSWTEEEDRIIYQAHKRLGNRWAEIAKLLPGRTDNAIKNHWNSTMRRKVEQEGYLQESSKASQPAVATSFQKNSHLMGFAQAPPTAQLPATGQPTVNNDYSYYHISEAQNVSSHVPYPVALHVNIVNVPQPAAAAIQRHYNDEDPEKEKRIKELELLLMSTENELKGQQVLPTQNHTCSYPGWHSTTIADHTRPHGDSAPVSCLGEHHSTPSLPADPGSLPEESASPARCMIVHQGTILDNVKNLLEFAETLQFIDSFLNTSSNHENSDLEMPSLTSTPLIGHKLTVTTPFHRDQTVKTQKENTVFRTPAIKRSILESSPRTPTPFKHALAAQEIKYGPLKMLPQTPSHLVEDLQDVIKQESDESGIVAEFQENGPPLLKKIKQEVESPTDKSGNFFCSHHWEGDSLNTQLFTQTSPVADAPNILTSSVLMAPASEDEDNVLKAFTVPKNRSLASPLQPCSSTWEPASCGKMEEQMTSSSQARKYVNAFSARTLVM
Chain of Oxysterols receptor LXR-beta (Homo sapiens) (P55055 whole entry, looked up, the tested form may be a part): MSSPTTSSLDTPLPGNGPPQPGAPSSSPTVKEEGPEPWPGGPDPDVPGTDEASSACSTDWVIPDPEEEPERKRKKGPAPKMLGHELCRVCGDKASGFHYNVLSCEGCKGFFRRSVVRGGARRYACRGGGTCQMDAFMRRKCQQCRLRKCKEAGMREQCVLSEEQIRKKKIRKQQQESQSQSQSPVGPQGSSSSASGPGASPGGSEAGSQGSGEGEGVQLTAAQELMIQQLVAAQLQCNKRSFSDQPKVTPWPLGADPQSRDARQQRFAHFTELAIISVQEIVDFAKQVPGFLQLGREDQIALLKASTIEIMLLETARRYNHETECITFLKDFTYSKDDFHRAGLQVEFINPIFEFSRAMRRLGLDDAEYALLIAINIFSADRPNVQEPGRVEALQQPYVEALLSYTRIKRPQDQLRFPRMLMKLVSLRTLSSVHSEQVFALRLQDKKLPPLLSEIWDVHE
Chain of Nuclear receptor subfamily 4 group A member 2 (Homo sapiens) (P43354 whole entry, looked up, the tested form may be a part): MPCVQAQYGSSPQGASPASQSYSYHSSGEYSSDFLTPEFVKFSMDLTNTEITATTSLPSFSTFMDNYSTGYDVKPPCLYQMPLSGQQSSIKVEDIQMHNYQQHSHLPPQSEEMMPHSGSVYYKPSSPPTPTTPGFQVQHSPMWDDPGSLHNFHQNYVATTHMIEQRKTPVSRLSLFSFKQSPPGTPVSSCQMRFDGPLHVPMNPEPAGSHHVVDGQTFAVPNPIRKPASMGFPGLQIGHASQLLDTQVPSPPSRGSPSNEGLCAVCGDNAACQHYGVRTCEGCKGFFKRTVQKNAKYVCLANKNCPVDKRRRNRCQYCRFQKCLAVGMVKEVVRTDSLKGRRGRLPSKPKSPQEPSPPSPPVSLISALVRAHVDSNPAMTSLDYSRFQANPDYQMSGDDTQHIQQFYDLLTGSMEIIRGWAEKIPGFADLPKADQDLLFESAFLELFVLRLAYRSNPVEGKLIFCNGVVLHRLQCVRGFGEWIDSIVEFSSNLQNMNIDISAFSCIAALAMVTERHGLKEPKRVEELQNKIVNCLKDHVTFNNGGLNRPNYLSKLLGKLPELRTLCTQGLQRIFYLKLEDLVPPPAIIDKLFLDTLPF
Chain of Estrogen-related receptor gamma (Homo sapiens) (P62508 whole entry, looked up, the tested form may be a part): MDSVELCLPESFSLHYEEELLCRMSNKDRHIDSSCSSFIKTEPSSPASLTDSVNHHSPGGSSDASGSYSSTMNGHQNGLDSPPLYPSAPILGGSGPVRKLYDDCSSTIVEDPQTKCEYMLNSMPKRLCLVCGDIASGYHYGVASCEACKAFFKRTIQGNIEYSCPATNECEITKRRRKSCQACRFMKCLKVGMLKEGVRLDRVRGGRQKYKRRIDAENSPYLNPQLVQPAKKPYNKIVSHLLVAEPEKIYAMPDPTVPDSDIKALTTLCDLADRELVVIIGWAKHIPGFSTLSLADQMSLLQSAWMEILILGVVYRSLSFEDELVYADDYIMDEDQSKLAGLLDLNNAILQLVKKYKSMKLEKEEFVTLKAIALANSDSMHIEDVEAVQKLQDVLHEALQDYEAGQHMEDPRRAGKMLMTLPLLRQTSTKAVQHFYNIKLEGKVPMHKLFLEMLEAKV

Take `CC(C)(CO)[C@@H](O)C(=O)NCCC(=O)O`: the molecule was called inactive in [1], in [2], in test [3], in test [4], in [5] and in [6]. Moreover, the molecule was classed as inactive in test [7], in [8], in test [9], in test [10], in test [11] and in test [12].
Take `COC(=O)c1ccc(OC)cc1`: the outcome in [1], in test [2], in [3], in test [13], in [5] and in test [14] was inactive. The molecule was called inactive in test [15], in [17], in test [18], in test [19], in test [7] and in test [10]. For the same molecule, the result in test [11] and in [12] was inactive. Also, the half-maximal activity concentration (AC50) in test [16] was 15.1 µM (active).
Regarding `CCCCCCCCCCCC(=O)OC[C@@H](O)[C@H]1OC[C@H](O)[C@H]1O`, the result in test [1], in test [2], in [3], in test [13], in test [5] and in [14] was inactive. Besides, the call in test [6], in test [15], in test [16], in [17], in test [18] and in test [20] was inactive. Moreover, the molecule was classed as inactive in [19], in test [7], in test [8], in test [10], in [11] and in test [12].
Consider `CC(=O)c1c(C)c([N+](=O)[O-])c(C(C)(C)C)c([N+](=O)[O-])c1C`, for which the call in test [1], in [4], in [5], in [16], in [17] and in test [20] was inactive. Further, the molecule was called inactive in test [19], in test [7], in test [10], in [11] and in [12]. The AC50 was 100 µM (active) in [2], 4.01 µM (active) in [3] and 10.2 µM (active) in test [9].
